From PubChem BioAssay (NCI)
This is part of a sample that, as a whole, favours compounds with a hit. Of some 79,000 tested, about 15% had one in any assay. Cut-off read from the data, not from the text of the source: active = growth inhibition above about 70%; inactive = the rest.

Columns and labels:
[1] = NCI Yeast Anticancer Drug Screen. Data for the rad50 strain (AID 155);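 note: 0% = growth of vehicle-only cultures of the same strain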; details: S. cerevisiae rad50 strain growth inhibition; at 50.0 µM; stronger effect = higher value
In short: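 Inhibition values express reduced yeast growth in compound-treated cultures relative to vehicle-treated controls.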

[2] = NCI Yeast Anticancer Drug Screen. Data for the mec2-1 strain (AID 157); details: S. cerevisiae mec2-1 strain, at 50.0 µM, stronger effect = higher value
In short: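 Readout is yeast growth inhibition, normalised to vehicle-treated controls, in the mec2-1 strain exposed to compound.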

[3] = NCI Yeast Anticancer Drug Screen. Data for the sgs1 mgt1 strain (AID 161);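 note: 0% = growth of cultures given vehicle only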; details: S. cerevisiae sgs1 mgt1 strain, at 50.0 µM, stronger effect = higher value
In short: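 Yeast cells carrying a defined DNA-repair defect were exposed to test compounds. Growth inhibition was measured relative to vehicle-treated controls.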

[4] = NCI Yeast Anticancer Drug Screen. Data for the cln2 rad14 strain (AID 165);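 note: 0% = growth equal to vehicle treated cultures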; details: S. cerevisiae cln2 rad14 strain, at 50.0 µM, stronger effect = higher value
In short: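 Relative to vehicle controls, growth inhibition of compound-treated cln2 rad14 yeast was recorded.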

[5] = NCI Yeast Anticancer Drug Screen. Data for the bub3 strain (AID 167); details: S. cerevisiae bub3 mutant strain, at 50.0 µM, stronger effect = higher value
In short: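 Steps: expose the mutant yeast strain to compound; grow alongside vehicle-treated cultures; measure growth; express inhibition against the vehicle cultures.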

[6] = NCI Yeast Anticancer Drug Screen. Data for the mlh1 rad18 strain (AID 175); details: S. cerevisiae mlh1 rad18 strain growth inhibition; at 50.0 µM; stronger effect = higher value
In short: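 Test agents were incubated with a yeast strain of defined genotype (DNA damage repair defect). Inhibition of growth was derived by comparison with vehicle-exposed cultures.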

Measured: growth inhibition

COC(=O)/C(C#N)=C/c1ccc2c(c1)OCO2
inactive: [1] 12.4% | [2] 7.65% | [3] 16.1% | [4] 11.2% | [5] 35.9% | [6] 28.2%

O=C(Cc1nc2ccc(C(=O)c3ccccc3)cc2[nH]c1=O)C(=O)Nc1ccc(Br)cc1
inactive: [1] -27.6% | [2] -28.9% | [3] -2.65% | [4] -9.4% | [5] -3.3% | [6] -3.7%

CCCCCCCCC/C=C\C(=O)O
inactive: [1] 4.6% | [2] -12.5% | [3] 10.2% | [4] -22.9% | [5] -13.8% | [6] 37%

c1ccc(Cn2nnc(-c3ccccc3)n2)cc1
inactive: [1] 19.3% | [2] 8.45% | [3] 5.3% | [4] -10.3% | [5] 32.9% | [6] 18.4%

CC(CO)CCNc1ncnc2c1ncn2CCC(=O)OC(C)(C)C (stereo unspecified)
inactive: [1] -27.6% | [2] 16.4% | [3] -21.6% | [4] -20.6% | [5] -1.85% | [6] -9.65%

O=C(Oc1ccccc1)N1CCCSC1=S
inactive: [1] 19.4% | [2] -14.3% | [3] 5.35% | [4] 31.4% | [5] 16.2% | [6] 51.2%

Nc1cnccc1NCC(O)c1ccccc1 (stereo unspecified)
inactive: [1] 9.95% | [2] -5.9% | [3] -6.65% | [4] -15.6% | [5] -1.5% | [6] -8.6%

Cc1ccc([N+](=O)[O-])cc1NC(=O)N(C)Cc1ccc(Cl)cc1
inactive: [1] 5.5% | [2] 24.2% | [3] -12.2% | [4] -5.35% | [5] -5.4% | [6] -8.9%

CN(C)C=Nc1c(Br)cc(Br)c2nonc12
inactive: [1] -26.7% | [2] -31.1% | [3] -32.5% | [4] -23.8% | [5] -22.9% | [6] -8.45%

O=C(O)CSC1=NNC2(C(=O)N1)c1ccccc1-c1ccccc12
inactive: [1] 1.8% | [2] -2% | [3] 18.4% | [4] -2.1% | [5] -3.85% | [6] 24.1%

Oc1cc(O)cc(/C=C/c2ccc(O)c(O)c2)c1
inactive: [1] 5.2% | [2] -2.35% | [3] 6% | [4] 5.95% | [5] 18.4% | [6] 18.6%

CC1(C#N)C(C#N)(C#N)C1(C#N)C#N
inactive: [1] -0.05% | [2] -3.35% | [3] -10.8% | [4] -13.2% | [5] -30.1% | [6] -21.1%

CC(=O)c1cccc(NC(=O)N2CCCCC2C)c1 (stereo unspecified)
inactive: [1] -4.9% | [2] 29.9% | [3] 8.9% | [4] -13.3% | [5] 15.2% | [6] -12.8%

CCOC(=O)CN
inactive: [1] -0.25% | [2] 7.7% | [3] 2.15% | [4] -0.4% | [5] -2% | [6] 14.1%

CCOC(=O)C1C/C2=C(/CCCCCCCCCC2)SCCCS1 (stereo unspecified)
inactive: [1] 4.35% | [2] 5.2% | [3] -9% | [4] 2.15% | [5] -13.7% | [6] -23.7%

S=c1c2ccccc2sn1-c1ccccc1
inactive: [1] 26.2% | [2] 21.6% | [3] 14.9% | [4] -0.85% | [5] -12.9% | [6] 51.5%

CN(C)CCOC(=O)c1ccc(N)cc1
inactive: [1] -6.35% | [2] 1.6% | [3] -31.8% | [4] -19.6% | [5] 23.1% | [6] -8.35%

CC(=O)C1(C(C)=O)OC2c3ccccc3C=CN2C=C1C=O (stereo unspecified)
inactive: [1] 6.6% | [2] 1.35% | [3] 14.6% | [4] 4.45% | [5] 6.05% | [6] 11.1%

NNC(=O)C(=O)O
inactive: [1] 14.4% | [2] -2.95% | [3] 20.2% | [4] -15% | [5] 15.3% | [6] 14.8%

Cc1cc(Br)c[nH]c1=O
inactive: [1] -4.75% | [2] -7.7% | [3] -3.65% | [4] -20.2% | [5] -29.1% | [6] 5.05%

COc1nc2c(c(O)cn2C2OCC(OC(C)=O)C(OC(C)=O)C2OC(C)=O)c(=O)n1C (stereo unspecified)
inactive: [1] -1.65% | [2] -5.9% | [3] -25.8% | [4] -2.75% | [5] -1% | [6] 15.8%

CC1=C(C)C(=O)OC1
inactive: [1] -3.55% | [2] -12.3% | [3] -0.9% | [4] 6% | [5] 9.85% | [6] -24.5%

NC1=NN(c2ccccc2)C(=O)C1/C(=N\NC(=O)c1cc2ccccc2cc1O)C(=O)Nc1cccc(C(F)(F)F)c1 (stereo unspecified)
inactive: [1] 47% | [2] 15.7% | [3] -33.5% | [4] 19.9% | [5] 20.5% | [6] 31.4%

CC(=O)NC(Cc1cccc2ccccc12)C(=O)O (stereo unspecified)
inactive: [1] 0.55% | [2] -6.15% | [3] -0.05% | [4] -2% | [5] 2.6% | [6] -6.45%

O=C(NCCCCC[N+](CCCCCNC(=O)c1ccccc1)(CCCCCNC(=O)c1ccccc1)CCCCCNC(=O)c1ccccc1)c1ccccc1
inactive: [1] 3.65% | [2] 10.4% | [3] -15.2% | [4] -2.2% | [5] -1.65% | [6] -7.85%

COC(=O)C(C(=O)C(=O)Nc1ccccc1C(C)=O)c1nc2ccc(Cl)cc2[nH]c1=O (stereo unspecified)
inactive: [1] -31.9% | [2] -16.2% | [3] -12.3% | [4] -4.45% | [5] -19.3% | [6] -14.4%

COc1cc2c(c([N+](=O)[O-])c1)NC(=O)CC(C)S2 (stereo unspecified)
inactive: [1] -48.8% | [2] -6.25% | [3] 21.9% | [4] -9.4% | [5] 17.4% | [6] -3.45%

C=C(C)C1Cc2c(cc(OC)c3c(=O)c4cccc(O)c4oc23)O1 (stereo unspecified)
inactive: [1] 43.1% | [2] 15.4% | [3] -1.95% | [4] 25.4% | [5] -20.2% | [6] -21.4%

CC1CSC(C)C(=O)N1 (stereo unspecified)
inactive: [1] -11.2% | [2] -3.65% | [3] -5.75% | [4] 7.55% | [5] 15.8% | [6] 2%

Cc1cc2c(c([N+](=O)[O-])c1C)C(=O)C(Br)=C(Br)C2=O
inactive: [1] 15.7% | [2] 10.4% | [3] 21.5% | [4] 34.7% | [5] 5.9% | [6] 36.2%

c1ccc(-c2cnn3c(-c4ccccc4)cnnc23)cc1
inactive: [1] -1.65% | [2] -8.1% | [3] -2.55% | [4] 2.8% | [5] 2.8% | [6] 4.65%

CN(N)c1cnn(-c2ccccc2)c(=O)c1Cl
inactive: [1] -37.2% | [2] -48% | [3] -22.1% | [4] 19.4% | [5] 21.4% | [6] -36.6%

COc1ccc(C2OC3=C(Nc4ccc([N+](=O)[O-])cc4N3)C2=O)cc1 (stereo unspecified)
inactive: [1] -7.25% | [2] -19.3% | [3] -16.8% | [4] -5.35% | [5] -37.9% | [6] -5.8%

C=C1C(=O)C[C@@H]2CC(C)(C)C[C@]12CC(=O)O
inactive: [1] -11.1% | [2] -41.5% | [3] -1.65% | [4] -7.05% | [5] -9.15% | [6] -17.1%

CCOC(=O)CNC(=O)C(Cc1ccccc1)NC(=O)c1ccccc1NC(=O)c1ccccc1 (stereo unspecified)
inactive: [1] 28.8% | [2] 20.8% | [3] 4.3% | [4] 13.3% | [5] 0.7% | [6] 22.2%

CCOc1c(N=Nc2ccc(Cl)cc2Cl)c(C)nn1C(N)=S
inactive: [1] -16.2% | [2] 0.15% | [3] 11.1% | [4] -43.8% | [5] -24.2% | [6] 17.5%

COc1ccc(C2N(c3ccccc3)OC(=O)N2c2ccccc2)cc1 (stereo unspecified)
inactive: [1] 43.8% | [2] 7.2% | [3] 16.1% | [4] 9.1% | [5] 14.4% | [6] 20.8%

O=C(O)C1CCN(C(=O)Cc2ccccc2)CC1
inactive: [1] -12.5% | [2] -1.95% | [3] -2.15% | [4] -5.6% | [5] 0.05% | [6] -14.7%

O=C(Nc1nc2ccc([N+](=O)[O-])cc2s1)C(=O)C(C(=O)c1ccncc1)C1OC(=O)c2ccccc21 (stereo unspecified)
inactive: [1] 24.1% | [2] 9.25% | [3] -19.5% | [4] 39.2% | [5] 49.8% | [6] 27.3%

Cc1cccc2c(/C=C/c3ccc(N(C)C)cc3)ccnc12
inactive: [1] -11.6% | [2] -8% | [3] -3.95% | [4] -22.2% | [5] 2.85% | [6] -11.4%

Cc1cccc(-c2c3ccccc3cc3c2ccc2ccccc23)c1
inactive: [1] 11.9% | [2] -5.35% | [3] -3.55% | [4] -13.8% | [5] 8.7% | [6] -2.65%
